# Experimental data: PubChem BioAssay (NCATS)
# Unmarked numbers belong to inactive results. Records with an inconclusive call do not appear. Entries that show only a call come without a potency. Active and inactive are the calls of the source. Unless noted, calls come from the whole dose curve; as a rule, active = well fitted curve in the direction sought with a large enough effect; inconclusive = small, poorly fitted or top-dose-only effect, or another doubt; inactive = no such curve, though single readings can be large; an effect the other way counts as inactive or inconclusive.
# Tests used:
# [1] = Confirmatory qHTS to identify inhibitors of SARS-CoV-2 cell entry (AID 1645844; calls by dose curve; note: potency is the fitted concentration of half-maximal effect; nearly all actives have a fitted effect of over 45% in size); conditions: SARS-CoV-2 pseudotyped particle cell entry, luciferase; series mostly up to 57.2 µM
# Summary of the method: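 Luminescence from a luciferase reporter, read 48 hr after pseudotyped-particle addition, gives entry signal, normalised to spike-bearing PP wells and bald PP lacking fusion protein wells. Cells are Expi293F stably expressing human ACE2, compound-pretreated 1 hr.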
# [2] = target: Cytochrome P450 3A4 (Homo sapiens) (UniProt P08684); assay: qHTS Assay for Inhibitors and Substrates of Cytochrome P450 3A4 (AID 884); conditions: recombinant CYP3A4, Luciferin-PPXE luminescence; series mostly up to 57.1 µM; note: nearly all actives have a fitted effect of over 50% in size; note: potency is the fitted concentration of half-maximal effect
# Chain of Cytochrome P450 3A4 (Homo sapiens) (P08684 whole entry, looked up): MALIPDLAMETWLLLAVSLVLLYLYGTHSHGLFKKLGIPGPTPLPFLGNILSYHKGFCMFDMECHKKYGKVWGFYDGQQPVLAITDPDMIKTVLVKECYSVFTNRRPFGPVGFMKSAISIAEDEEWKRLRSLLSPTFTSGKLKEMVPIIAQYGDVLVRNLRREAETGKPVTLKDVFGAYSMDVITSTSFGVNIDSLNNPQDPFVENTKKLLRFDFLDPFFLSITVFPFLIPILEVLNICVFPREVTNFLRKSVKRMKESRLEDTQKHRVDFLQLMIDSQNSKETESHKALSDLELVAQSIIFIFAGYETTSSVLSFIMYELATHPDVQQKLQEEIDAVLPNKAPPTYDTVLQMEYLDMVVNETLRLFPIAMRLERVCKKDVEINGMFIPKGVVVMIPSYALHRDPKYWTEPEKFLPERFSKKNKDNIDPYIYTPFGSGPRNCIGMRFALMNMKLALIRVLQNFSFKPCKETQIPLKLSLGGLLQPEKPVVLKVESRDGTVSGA
# Summary of the method: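 20 nM human CYP3A4 with 25 uM Luciferin-PPXE (at KM) in 200 mM KPO4, preincubated 10 min with compound; NADPH regeneration started a 60 min RT reaction. Luciferin detected by luminescence, normalized to 57 uM ketoconazole as full inhibition.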
# [3] = target: Cytochrome P450 3A4 (Homo sapiens) (UniProt P08684); assay: qHTS Assay for Activators of Cytochrome P450 3A4 (AID 885); conditions: recombinant CYP3A4, Luciferin-PPXE luminescence, 60 min; series mostly up to 57.1 µM; note: nearly all actives have a fitted effect of over 65% in size
# Summary of the method: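 20nM CYP3A4 + 25uM Luciferin-PPXE (=KM), 200mM KPO4; cpd 10 min RT; NADPH regen, 60 min RT; stop w/ detection buffer, 20 min; luminescence. Normalized to 57 uM ketoconazole.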
# [4] = qHTS Assay for Identification of Small Molecule Agonists for Thrombopoietin (TPO) Signaling Pathway (AID 917); conditions: TPO signaling pathway reporter cells, agonist qHTS; series mostly up to 38.5 µM
# Summary of the method: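 Murine Ba/F3 cells expressing human TPO receptor and GPIIb-promoter luciferase, IL-3-starved overnight, given compound plus TPO at 26 pM (EC50). After 24 h at 37 C, 5% CO2, luminescence read.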
# [5] = target: Muscarinic acetylcholine receptor M1 (Rattus norvegicus) (UniProt P08482); assay: qHTS Assay for Antagonists of Acetylcholine Muscarinic M1 Receptor: Kinetic Measurement of Intracellular Calcium Response (AID 943); conditions: M1-expressing cells, kinetic intracellular calcium fluorescence; series mostly up to 35.3 µM; note: nearly all actives have a fitted effect of over 75% in size; note: potency is the fitted concentration of half-maximal effect
# Chain of Muscarinic acetylcholine receptor M1 (Rattus norvegicus) (P08482 whole entry, looked up): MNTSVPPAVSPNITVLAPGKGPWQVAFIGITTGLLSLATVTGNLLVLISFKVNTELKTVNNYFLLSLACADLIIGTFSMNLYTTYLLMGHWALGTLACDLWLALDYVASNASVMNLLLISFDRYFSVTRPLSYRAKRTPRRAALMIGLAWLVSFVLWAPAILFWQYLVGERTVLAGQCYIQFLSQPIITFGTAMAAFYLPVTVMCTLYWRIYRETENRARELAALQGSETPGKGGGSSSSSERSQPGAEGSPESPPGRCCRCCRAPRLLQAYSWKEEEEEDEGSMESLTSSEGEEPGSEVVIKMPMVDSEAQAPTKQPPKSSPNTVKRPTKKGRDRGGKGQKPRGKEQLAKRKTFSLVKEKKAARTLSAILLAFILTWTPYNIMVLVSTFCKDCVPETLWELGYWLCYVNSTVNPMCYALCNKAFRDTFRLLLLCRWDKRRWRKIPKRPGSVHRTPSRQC
# Summary of the method: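 CHO cells expressing rat M1 receptor, Fluo-4 loaded, preincubated 10 min with compound, then stimulated with EC80 carbachol (100 nM final). Kinetic calcium fluorescence over 4 min; response taken as peak over basal signal.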
# [6] = target: Muscarinic acetylcholine receptor M1 (Rattus norvegicus) (UniProt P08482); assay: qHTS Assay for Antagonists of Acetylcholine Muscarinic M1 Receptor: Measurement of IP-One Response (AID 944); conditions: CHO-M1 cells, IP-One HTRF, antagonist mode; series mostly up to 46.1 µM; note: nearly all actives have a fitted effect of over 75% in size; note: potency is the fitted concentration of half-maximal effect
# Summary of the method: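 CHO cells stably expressing rat M1, pretreated 10 min with compound, then stimulated 30 min with carbachol at EC80 (200 nM) in LiCl-containing buffer pH 7.4; IP1 accumulation read by HTRF competition (665/620 nm).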
# [7] = target: ATP-dependent 6-phosphofructokinase (Trypanosoma brucei brucei) (UniProt O15648); assay: qHTS Assay to Find Inhibitors of T. brucei phosphofructokinase: hit validation (AID 492961);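 note: luminescence reports ADP formed as PFK phosphorylates fructose-6-phosphate with ATP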; conditions: T. brucei PFK, ADP-Glo luminescence; series mostly up to 51.4 µM
# Chain of ATP-dependent 6-phosphofructokinase (Trypanosoma brucei brucei) (O15648 whole entry, looked up): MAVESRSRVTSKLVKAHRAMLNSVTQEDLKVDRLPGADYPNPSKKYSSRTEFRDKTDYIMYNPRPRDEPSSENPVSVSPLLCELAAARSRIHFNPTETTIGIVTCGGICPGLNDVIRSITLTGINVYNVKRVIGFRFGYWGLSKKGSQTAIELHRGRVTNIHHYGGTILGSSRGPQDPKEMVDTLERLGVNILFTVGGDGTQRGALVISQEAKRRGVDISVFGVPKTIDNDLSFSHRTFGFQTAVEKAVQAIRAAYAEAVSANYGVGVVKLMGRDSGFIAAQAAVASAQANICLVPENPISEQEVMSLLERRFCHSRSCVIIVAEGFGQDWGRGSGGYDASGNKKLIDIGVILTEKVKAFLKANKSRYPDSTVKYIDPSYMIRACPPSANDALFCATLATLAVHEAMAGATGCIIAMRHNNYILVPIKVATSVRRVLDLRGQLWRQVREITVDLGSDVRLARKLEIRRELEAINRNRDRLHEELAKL
# Summary of the method: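 ADP-Glo luminescence read-out of ADP formed by 1.25 nM PFK from 0.1 mM ATP and 0.5 mM F6P (TEA pH 8.0, 45 min, RT). Compounds titrated; activity normalized to no-enzyme and full-enzyme controls.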
# [8] = S16 Schwann cell PMP22 intronic element beta-lactamase assay (AID 624044; calls by dose curve; note: nearly all actives have a fitted effect of over 15% in size); conditions: S16 rat Schwann cells, PMP22 element beta-lactamase FRET, 24 h; ratio activity, negative = inhibition: at 38.3 µM (top of the series) unless noted
# Summary of the method: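 Rat S16 Schwann cells with beta-Lac driven by a PMP22 intronic element, compound-treated 24 h at 37 °C. LiveBLAzer FRET B/G read: 460 nm normalized to potassium clavulanate vs DMSO; 535 nm FRET as viability; concentration-effect curves classified.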
# 3D7 = assay: qHTS profiling for inhibitors of Plasmodium falciparum proliferation (AID 504749); note: nearly all actives have a fitted effect of over 60% in size; note: potency is the fitted concentration of half-maximal effect; conditions: P. falciparum in erythrocytes, SYBR Green DNA, 72 h; series mostly up to 28.7 µM
# Summary of the method: (§1)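 Infected RBCs, 0.3% parasitemia/2.5% Hct final; cpd 72 h, 37 C, 5% CO2; lysis buffer with saponin/triton/SYBR Green I, o/n RT dark; FI 485/535; norm. to artemisinin (0.29 uM) and DMSO.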
# CP211 = assay: as above; conditions: P. falciparum in erythrocytes, SYBR Green DNA, 72 h; series mostly up to 28.7 µM
# Summary of the method: as §1
# CP247 = assay: as above; conditions: P. falciparum in erythrocytes, SYBR Green DNA, 72 h; series mostly up to 28.7 µM
# Summary of the method: as §1
# CP256 = assay: as above; conditions: P. falciparum in erythrocytes, SYBR Green DNA, 72 h; series mostly up to 28.7 µM
# Summary of the method: as §1
# CP268 = assay: as above; conditions: P. falciparum in erythrocytes, SYBR Green DNA, 72 h; series mostly up to 28.7 µM
# Summary of the method: as §1
# Dd2 = assay: as above; conditions: P. falciparum in erythrocytes, SYBR Green DNA, 72 h; series mostly up to 28.7 µM
# Summary of the method: as §1
# ECU = assay: as above; conditions: P. falciparum in erythrocytes, SYBR Green DNA, 72 h; series mostly up to 28.7 µM
# Summary of the method: as §1
# FAB9 = assay: as above; conditions: P. falciparum in erythrocytes, SYBR Green DNA, 72 h; series mostly up to 28.7 µM
# Summary of the method: as §1
# PC15 = assay: as above; conditions: P. falciparum in erythrocytes, SYBR Green DNA, 72 h; series mostly up to 28.7 µM
# Summary of the method: as §1
# PC49 = assay: as above; conditions: P. falciparum in erythrocytes, SYBR Green DNA, 72 h; series mostly up to 28.7 µM
# Summary of the method: as §1
# W2 = assay: as above; conditions: P. falciparum in erythrocytes, SYBR Green DNA, 72 h; series mostly up to 12.8 µM
# Summary of the method: as §1
# [9] = target: Cytochrome P450 1A2 (Homo sapiens) (UniProt P05177); assay: p450-cyp1a2 (AID 410; calls by dose curve; note: potency is the fitted concentration of half-maximal effect); conditions: recombinant CYP1A2, luciferin-ME demethylation, luminescence; series mostly up to 25.6 µM
# Chain of Cytochrome P450 1A2 (Homo sapiens) (P05177 whole entry, looked up): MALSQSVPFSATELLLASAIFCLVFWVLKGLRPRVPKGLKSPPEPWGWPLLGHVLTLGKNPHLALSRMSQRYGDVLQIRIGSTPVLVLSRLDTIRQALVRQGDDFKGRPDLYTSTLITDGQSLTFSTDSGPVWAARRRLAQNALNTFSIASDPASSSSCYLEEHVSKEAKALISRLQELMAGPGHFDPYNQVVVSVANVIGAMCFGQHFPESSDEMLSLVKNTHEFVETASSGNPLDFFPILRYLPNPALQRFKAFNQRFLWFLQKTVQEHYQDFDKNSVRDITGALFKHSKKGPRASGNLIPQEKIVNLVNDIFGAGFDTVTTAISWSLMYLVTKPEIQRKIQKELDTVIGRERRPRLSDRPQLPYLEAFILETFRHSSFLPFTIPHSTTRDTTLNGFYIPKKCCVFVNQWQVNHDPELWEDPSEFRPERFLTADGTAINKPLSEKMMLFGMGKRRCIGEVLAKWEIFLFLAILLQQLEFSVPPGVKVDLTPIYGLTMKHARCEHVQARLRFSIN
# Summary of the method: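 20nM CYP1A2 with 100uM Luciferin-ME (at Km) in 100mM KPO4; compound preincubated 10 min, NADPH regeneration added, 60 min at room temperature. Luciferin quantified by luminescence after detection reagent; normalized to 57 uM furafylline.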
compound,measurement,setting,value
Cc1c(N)nc([C@H](CC(N)=O)NC[C@@H](N)C(N)=O)nc1C(=O)N[C@H](C(=O)N[C@@H](C)[C@H](O)[C@@H](C)C(=O)N[C@@H](C(=O)NCCc1nc(-c2nc(C(=O)NCCC[S+](C)C)cs2)cs1)[C@@H](C)O)C(O[C@H]1O[C@H](CO)[C@H](O)[C@@H](O)[C@H]1O[C@H]1O[C@H](CO)[C@@H](O)[C@H](OC(N)=O)[C@@H]1O)c1cnc[nH]1 (stereo partly specified),Potency,[1],0.0341 µM (active)
CCC1/C=C/C=CCC(C)C(O)[C@@](C)(O)C(=O)C(C)C(O)C(C)C(=O)C(C)C(O)C(C)C=CC(=O)O[C@H]2C(C)C(CC1)O[C@]1(CCC(C)C(CC(C)O)O1)C2C (stereo partly specified),Potency,[2],7.94 µM (active)
same,Potency,[3],inactive
CC(C)[C@]12O[C@H]1[C@@H]1O[C@@]13[C@@]1(C)CCC4=C(COC4=O)[C@@H]1C[C@@H]1O[C@@]13C2=O,Potency,[1],0.271 µM (active)
C/C=C(\C)C(=O)N[C@@H](c1ccccc1)[C@@H](O)C(=O)O[C@H]1C[C@@]2(O)[C@@H](OC(=O)c3ccccc3)[C@@H]3[C@]4(OC(C)=O)CO[C@@H]4C[C@H](O)[C@@]3(C)C(=O)[C@H](OC(C)=O)C(=C1C)C2(C)C,Potency,[1],0.0043 µM (active)
CC(C)(O)/C=C\C(=O)[C@](C)(O)[C@H]1[C@H](O)C[C@]2(C)[C@@H]3CC=C4[C@@H](C=C(O)C(=O)C4(C)C)[C@]3(C)C(=O)C[C@@]12C,Potency,[2],0.398 µM (active)
same,"activity change, positive = activation",[3],-93.2% [at 11.4 µM]
CO[C@H]1CCC(O[C@H]2C[C@H]([C@]3(C)CC[C@]4(C[C@H](O)[C@@H](C)[C@@H]([C@@H](C)/C=C(\C)C(=O)[C@H](C)C[C@H](C)C(=O)O)O4)O3)O[C@]3(O[C@@H]([C@H]4O[C@@](O)(CO)[C@H](C)C[C@@H]4C)C[C@@H]3C)[C@@H]2C)O[C@@H]1C (stereo partly specified),Potency,[1],0.681 µM (active)
NNCc1cccc(O)c1,outcome,[4],inactive
CCCCN1C2CCC1CC(OC(c1ccc(F)cc1)c1ccc(F)cc1)C2 (stereo unspecified),Potency,[2],inactive
same,Potency,[5],0.398 µM (active)
same,Potency,[6],2.24 µM (active)
C[C@H]1OC[C@@H](C[N+](C)(C)C)O1,outcome,[4],inactive
same,Potency,[5],inactive
same,Potency,[6],inactive
CCN(CC)C(=O)N[C@@H]1C[C@@H]2c3cccc4[nH]cc(c34)C[C@H]2N(C)C1,Potency,[7],inactive
same,Potency,[8],inactive
same,Potency,3D7,inactive
same,Potency,CP211,3.38 µM (active)
same,Potency,CP247,inactive
same,Potency,CP256,2.24 µM (active)
same,Potency,CP268,inactive
same,Potency,Dd2,3.98 µM (active)
same,Potency,ECU,inactive
same,Potency,FAB9,inactive
same,Potency,PC15,inactive
same,Potency,PC49,inactive
same,Potency,W2,1.69 µM (active)
CCCN(CCC)C(=O)Cc1c(-c2ccc(Cl)cc2)nc2c(Cl)cc(Cl)cn12,Potency,[9],inactive
same,Potency,[3],inactive
same,outcome,[4],inactive
same,Potency,[5],inactive
same,Potency,[6],inactive
NCC#Cc1ccccc1,Potency,[9],3.16 µM (active)
same,Potency,[3],inactive
same,Potency,[6],inactive
CC(C)(O)C1C2OC(=O)C1[C@]1(O)C[C@H]3O[C@]34C(=O)O[C@H]2[C@]14C (stereo partly specified) (tested in a mixture with another compound),Potency,[7],inactive
same,Potency,[8],inactive
same,Potency,3D7,inactive
same,Potency,CP211,inactive
same,Potency,CP247,inactive
same,Potency,CP256,inactive
same,Potency,CP268,inactive
same,Potency,Dd2,inactive
same,Potency,ECU,inactive
same,Potency,FAB9,inactive
same,Potency,PC15,inactive
same,Potency,PC49,inactive
same,Potency,W2,inactive
Oc1ccc2c3c1O[C@H]1[C@@H](O)CC[C@@]4(O)C(C2)N(CC2CCC2)CCC314 (stereo partly specified),Potency,[7],inactive
same,Potency,[8],inactive
same,Potency,3D7,inactive
same,Potency,CP211,inactive
same,Potency,CP247,inactive
same,Potency,CP256,inactive
same,Potency,CP268,inactive
same,Potency,Dd2,inactive
same,Potency,ECU,inactive
same,Potency,FAB9,inactive
same,Potency,PC15,inactive
same,Potency,PC49,inactive
same,Potency,W2,inactive
COc1cc(C=C(C#N)C#N)cc(O)c1O,Potency,[9],12.6 µM (active)
same,Potency,[3],inactive
same,outcome,[4],inactive
same,Potency,[5],inactive
CC[C@@H](CO)NC(=O)[C@H]1C=C2c3cccc4c3c(cn4C)C[C@H]2N(C)C1,Potency,[9],15.8 µM (active)
C[N+]1(C)C2CC(OC(=O)C(CO)c3ccccc3)CC1C1OC12 (stereo unspecified),Potency,[2],inactive
CCCC[N+]1(C)C2CC(OC(=O)C(CO)c3ccccc3)CC1C1OC12 (stereo unspecified),Potency,[7],inactive
same,Potency,[8],inactive
same,Potency,3D7,inactive
same,Potency,CP211,inactive
same,Potency,CP247,inactive
same,Potency,CP256,inactive
same,Potency,CP268,inactive
same,Potency,Dd2,inactive
same,Potency,ECU,inactive
same,Potency,FAB9,inactive
same,Potency,PC15,inactive
same,Potency,PC49,inactive
same,Potency,W2,inactive
